PLK1 PBD block: blocks phosphopeptide binding to human PLK1 polo-box domain. Plk1 PBD binding of FITC phosphopeptide, fluorescence polarization. Potency, µM, for inactives: max response, negative = inhibition, actives largely listed as inhibitors. hit rate 2.8% among 360,000; also: potency is read from the fitted curve at half-maximal effect; series mostly up to about 57 µM; % is scaled to controls: 0 for no effect and ±100 for the full control effect; nearly all actives have a fitted effect of over 65% in size
VDR inhibitor: inhibitors of human vitamin D receptor | P11473 | VDR-SRC2-3 peptide fluorescence polarization, 2 h | Potency, µM, for inactives: max response, negative = inhibition, usual class: inhibitors | AID 504847 | hit rate 0.93% among 400,000; also: potency is read from the fitted curve at half-maximal effect; % is scaled to controls: 0 for no effect and ±100 for the full control effect
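Signal is fluorescence polarization, reporting how far test compounds block the interaction of VDR with the SRC2-3 coregulator peptide after a 2 h room-temperature incubation.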
KAT2A inh: inhibitors of human GCN5L2 histone acetyltransferase | Q92830 | GCN5L2 HAT assay, ThioGlo1 CoA-SH fluorescence | Potency, µM (titrated, usually from 58.9 µM), inactives show top-dose activity change, negative = inhibition, actives largely listed as inhibitors | hit rate 0.21% among 390,000 | AID 504327; also: potency is read from the fitted curve at half-maximal effect; % is scaled to controls: 0 for no effect and ±100 for the full control effect
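qHTS, 1536-well. 20nM enzyme, pH 7.5 HEPES/EDTA/Tween-20 buffer; 15 min compound preinc., RT. Start: 75uM H3(1-25), 70uM AcCoA, 50uM ThioGlo1. Read Ex340/Em540 at t=0 (autofluorescence flag) and t=20 min.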
12-LOX inh: blocks human arachidonate 12S-lipoxygenase; P18054; purified 12hLO, xylenol orange hydroperoxide absorbance; hit rate 1.1% among 580,000; Potency, µM (series often up to 108 µM), inactives show at the top dose activity change, negative = inhibition, hits mostly inhibitors; also: potency is read from the fitted curve at half-maximal effect; % is scaled to controls: 0 for no effect and ±100 for the full control effect
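Purified human 12hLO at 150 nM in 25 mM Hepes, 0.01% Triton X-100, pH 7.0, preincubated 15 min at room temperature with compound. Reaction started with 40 uM arachidonic acid, 30 min at room temperature. Hydroperoxide measured by Fe-xylenol orange, 573/405 nm absorbance ratio.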
USP1 UbRho: USP1-UAF1 deubiquitinase inhibition validated. hit rate 50% among 50. Ub-Rhodamine cleavage, fluorescence kinetic read. shares compounds with VDR inhibitor. Potency, µM (doses to about 56.8 µM), without a hit: top-dose activity change, negative = inhibition, hits mostly inhibitors
VDR inh confirm: confirmation of human vitamin D receptor inhibitors | Potency, µM, most hits filed as inhibitors | hit rate 89% among 840 | VDR-coactivator inhibition assay, qHTS confirmation | AID 602199 | shares compounds with VDR inhibitor; also: potency is read from the fitted curve at half-maximal effect
VDR FP: VDR (human) coactivator binding inhibition, fluorescein polarization. Potency, µM (top dose mostly 57.1 µM), inactives show at the highest dose activity change, negative = inhibition, hits mostly inhibitors. shares compounds with VDR inhibitor. VDR-coactivator binding, fluorescein fluorescence polarization. AID 602200. hit rate 48% among 840; also: potency is read from the fitted curve at half-maximal effect
VDR bla: inhibits human VDR in beta-lactamase reporter cells. shares compounds with VDR inhibitor. VDR beta-lactamase reporter cells, FRET ratio; cells co-treated with VDR agonist LG190178. Potency, µM (top dose mostly 46.1 µM), for inactives: at the highest dose activity change, negative = inhibition, actives largely listed as inhibitors. hit rate 23% among 840; also: potency is read from the fitted curve at half-maximal effect; % is scaled to controls: 0 for no effect and ±100 for the full control effect
VDR viability: counter-screen for vitamin D receptor inhibitors: cytotoxicity. shares compounds with VDR inhibitor. hit rate 18% among 840. cytotoxicity counter-screen, cell viability, qHTS. Potency, µM (series often up to 48.3 µM), without a hit: at the highest dose activity change, negative = cytotoxicity, most hits filed as cytotoxic;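 also: potency is read from the fitted curve at half-maximal effect; plate controls were DMSO for no effect and high-concentration cycloheximide for full effect; nearly all actives have a fitted effect of over 75% in size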
* hit, by the source's call; i = inactive; ? = inconclusive; · = no result given; [ ] = remark or other dose. Hits are enriched below; roughly 3% of the tested compounds scored in any of these assays. Calls follow the shape of the dose curve; as a rule, active = well fitted curve in the direction sought with a large enough effect; inconclusive = small, poorly fitted or top-dose-only effect, or another doubt; inactive = no such curve, though single readings can be large; an effect the other way counts as inactive or inconclusive.

SMILES | PLK1 PBD block | VDR inhibitor | KAT2A inh | 12-LOX inh | VDR inh confirm | VDR FP | VDR bla | VDR viability | others
CCC(=O)Nc1cccc(C(=O)/C=C/c2cc(Br)ccc2OC)c1 | -11% | ? | -3% | 0% | 8.9* | 14µM* | 4.6µM* | ?
Cc1cccc(CS(=O)(=O)c2ncc(Cl)c(C(=O)Nc3nnc(C(C)C)s3)n2)c1 | ? | 8.9µM* | 0% | ? | 6* | 3.5µM* | 8.2µM* | 13µM*
CS(=O)(=O)N1CCN(C(=O)CNc2cccc(F)c2)CC1 | · | · | · | 9% | · | · | · | ·
C=CCSc1n[nH]c(-c2ccc(OCCC)cc2)n1 | -5% | 1% | -22% | 5% | · | · | · | ·
Cc1nc2c3cc(F)ccc3n(Cc3ccccc3)c2s1 | -26% | 50µM* | -4% | -19% | ? | ? | ? | 23%
Cc1ccc(C(=O)/C=C/c2ccc3ncccc3c2)cc1 | -8% | 22µM* | ? | -16% | 12* | ? | ? | ?
O=C(CCS(=O)(=O)c1nc(-c2cccs2)cc(C(F)(F)F)n1)Nc1cc(Br)ccc1O | · | 11µM* | -5% | 3% | 3.2* | 3.5µM* | -1% | ?
O=C(O)COc1ccc(/C=C/C(=O)c2ccc(C3CCCCC3)cc2)cc1 | 24µM* | ? | ? | -23% | 7.1* | 13µM* | ? | -8%
Cc1ccc(C(=O)Nc2cccc(NC(=O)c3ccc(C)c([N+](=O)[O-])c3)n2)cc1[N+](=O)[O-] | 3% | -7% | -3% | i | · | · | · | ·
Cc1ccc(CSC2=NS(=O)(=O)c3ccccc32)cc1 | · | 32µM* | · | · | 14* | 8.9µM* | -7% | -7%
CCCCOc1c(CNC(C)c2ncccc2C)cccc1OC (stereo not given) | · | · | · | 103% | · | · | · | ·
Cc1ccc(NN2C(=O)C=C(c3ccccc3)C2=O)cc1 | 8.4µM* | 25µM* | -24% | ? | 8.4* | ? | ? | -2%
CCCCc1c(C)nc2ccc(C)cc2c1SCC(=O)O | · | · | · | 0% | · | · | · | ·
CC(C)c1nc2nccc(-c3ccco3)n2n1 | · | · | · | 27% | · | · | · | ·
CS(=O)(=O)c1ncc(Cl)c(C(=O)N(Cc2ccc(Cl)cc2)Cc2ccco2)n1 | · | 25µM* | 0% | -26% | 2.8* | 3.5µM* | 16µM* | 19µM*
CCCCCC(O)CCCC(=O)O (stereo not given) | -10% | -1% | 1% | 3% | · | · | · | ·
COc1ccc(/C(C)=N/Nc2cccc(C(=O)O)c2)cc1OC | -19% | -13% | -10% | -16% | · | · | · | ·
COCCCNC(=O)c1ccc2c3c(onc13)-c1ccccc1C2=O | 5.3µM* | 35µM* | 1% | · | 3.8* | ? | ? | ?
C=CCSc1nc2sc3c(c2c(=O)n1CC)CCc1ccccc1-3 | 3µM* | 25µM* | -30% | 7.1µM* | 2.7* | ? | 32% | -3%
COc1ccc(-c2cc(N3CCCC(NC(=O)c4ccc(OC)cc4OC)C3)n[nH]2)cc1 (stereo not given) | · | · | · | 36% | · | · | · | ·
CCN(CC)c1ccc(C=Nc2ccc(N(C)C)cc2)c(O)c1 | 67% | ? | -6% | ? | 4* | 303% | -28% | -9%
Cc1ccc(C(=S)NCS(=O)(=O)c2ccc(C)cc2)cc1 | ? | ? | -2% | ? | · | · | · | ·
CCOC(=O)CSc1nnc(Cc2ccccc2)n1-c1cccc(Cl)c1 | -25% | -17% | -5% | · | · | · | · | ·
Cc1nc2c(=O)[nH]c(=S)n(C)c2nc1C | 3µM* | 50µM* | ? | 32µM* | 15* | ? | -6% | ?
COc1ccc(C(=O)Oc2ccc(C(=S)N3CCOCC3)cc2)cc1 | 11µM* | 71µM* | -19% | ? | 27* | 25µM* | 5% | -3%
SMILES | PLK1 PBD block | VDR inhibitor | KAT2A inh | 12-LOX inh | VDR inh confirm | VDR FP | VDR bla | VDR viability | others
COc1ccccc1N1CCN(C(=O)c2cc3cn(C4CCCC4)cc3s2)CC1 | · | · | · | 5% | · | · | · | ·
COC(=O)c1ccccc1NC(=O)CSc1nc2sc3c(c2c(=O)[nH]1)CCCC3 | · | 14µM* | ? | ? | ? | 4µM* | 3% | 4%
COc1cccc2c1C(=O)c1c(O)c3c(c(O)c1C2=O)C[C@](O)(C(C)=O)C[C@H]3O[C@@H]1C[C@H](N)[C@H](O)[C@H](C)O1 | · | 4% | -10%[21.4 µM] | · | · | · | · | · | USP1 UbRho=18µM*
CN1C(=O)[C@@H]2C[C@@H](CN2C2CCC2)Oc2ccccc21 | · | · | · | 263%[176 µM] | · | · | · | ·
Cc1cccc(C)c1NS(=O)(=O)c1ccc2c(c1)[C@H]1C=CC[C@H]1[C@@H](c1ccc(Cl)cc1)N2 | · | -21% | -15% | ? | · | · | · | ·
Fc1ccc(N/N=C/c2ccncc2)c(F)c1 | -8% | 2% | 1% | ? | · | · | · | ·

Bioassay records: PubChem, National Center for Advancing Translational Sciences (NCATS)
